Earlier results on 47 molecules are cited in PubChem BioAssay AID977608.

The whole screen tested about 4,300 compounds, of which about 4,300 (100%) were called active. The limit is not given here; nearly all actives have IC50 up to about 1400 µM. So high a share suggests a set chosen from earlier hits. This is one part of the list.

A short description of this series: protein-ligand inhibition affinities from structures – PDB-derived complexes (AID 977608).

As usually defined, the IC50 is the midpoint of a concentration-inhibition curve. `Cn1ncnc1[C@H]1c2n[nH]c(=O)c3cc(F)cc(c23)N[C@@H]1c1ccc(F)cc1`: the IC50 (literature IC50, protein: Poly [ADP-ribose] polymerase 1 PARP1, PDB entry 4pjt) is 0.00057 µM (active).
`Nc1nc(Nc2cccc(S(N)(=O)=O)c2)sc1C(=O)c1ccccc1`: for the setting “literature IC50, protein: Cyclin-dependent kinase 2, PDB entry 3rni”, the IC50 is 6.7 µM (active).
As to `NC(=O)c1sc(Nc2ccccc2)nc1N`, the IC50 (literature IC50, protein: Cyclin-dependent kinase 2, PDB entry 3rzb) is 100 µM (active).
For `CS(=O)(=O)c1ccc(C(=O)Nc2cccc(-c3cn4ccnc4c(Nc4ccc(C(=O)N5CCOCC5)cc4)n3)c2)cc1`, under “literature IC50, protein: Tyrosine-protein kinase BTK, PDB entry 4ot6”, the IC50 was 1.2 µM (active).
Turning to `O=C(Nc1ccc2[nH]nc(-c3ccncc3)c2c1)[C@@H]1CCN(CC(=O)N2CCN(c3ccc(-c4ncccn4)cc3)CC2)C1`, the half-inhibitory concentration (IC50) by setting is: (literature IC50, protein: Haspin, PDB entry 4qtc) 0.398 µM (active); (literature IC50, protein: Mitogen-activated protein kinase 8 JNK1, PDB entry 4qtd) 1.08 µM (active).
As to `O=C1NC(=Nc2ccccc2)N=C1Cc1ccc2c(c1)OCO2`, the IC50 (literature IC50, protein: Serine/threonine-protein kinase pim-1, PDB entry 4gw8) was 0.88 µM (active).
On to `C/C=C\CCC[C@H](C(=O)N1CCC[C@H]1C(=O)OC)N(C)C(=O)[C@H](C)NC(=O)[C@H](CC(C)C)NC(=O)C[C@H](O)[C@H](Cc1ccccc1)NC(=O)c1cc(NS(C)(=O)=O)cc(C(=O)N[C@H](C)c2ccccc2)c1`, for which the concentration for half-maximal inhibition (IC50) (literature IC50, protein: Beta-secretase 1 (K75A,E77A mutation), PDB entry 4dvf) was 0.128 µM (active).
Regarding `O=C(O)c1cc2ccccc2o1`, the IC50 (literature IC50, protein: Adenylate cyclase type 10 hsolAC, PDB entry 4oyp) is 1000 µM (active).
For the molecule `CCc1nc(N)nc(N)c1-c1ccc2c(c1)N(CCNC(C)=O)C(=O)C(C)(C)O2`, the IC50 (literature IC50, protein: human Renin, PDB entry 2g1r) is 0.02 µM (active).
`C[C@H](N[C@@H](CCc1ccccc1)C(=O)O)C(=O)N1CC=C[C@H]1C(=O)O`: the IC50 (literature IC50, protein: HUMAN TESTICULAR ANGIOTENSIN I-CONVERTING ENZYME, PDB entry 1uze) is 0.00127 µM (active).
As for `NC[C@@](O)(c1ccc(Cl)cc1)c1ccc(-c2cn[nH]c2)cc1`, the IC50 (literature IC50, protein: CAMP-DEPENDENT PROTEIN KINASE CATALYTIC SUBUNIT ALPHA, PDB entry 4axa) was 0.01 µM (active).
In the case of `NC1NC(=O)c2[nH]cnc2N1` (stereo unspecified), the IC50 (literature IC50, protein: human Purine nucleoside phosphorylase, PDB entry 1v2h) was 5 µM (active).
Regarding `CC(=O)N[C@H]1[C@H]([C@H](O)[C@H](O)CO)O[C@@H](C(=O)O)C[C@@H]1NC(N)N`, the IC50 runs as follows: (literature IC50, protein: Neuraminidase, PDB entry 4mwr) 0.00041 µM (active); (literature IC50, protein: Neuraminidase, PDB entry 4mwx) 0.0757 µM (active).
Turning to `CO[C@@H]([C@@H]1O[C@H](C(=O)O)C[C@H](NC(N)N)[C@H]1NC(C)=O)[C@H](O)CO`, the IC50 (literature IC50, protein: Neuraminidase, PDB entry 4mwu) is 0.00324 µM (active) and the IC50 (literature IC50, protein: Neuraminidase, PDB entry 4mwy) was 0.0896 µM (active).
With `CO[C@@H]([C@@H]1OC(C(=O)O)=C[C@H](NC(N)N)[C@H]1NC(C)=O)[C@H](O)CO`, the half-inhibitory concentration (IC50) (literature IC50, protein: Neuraminidase, PDB entry 4hzw) was 0.00131 µM (active).
Regarding `CC(C)[C@H](NC(=O)CCc1ccccc1)[P+](O)(O)C[C@@H](CCCCCN)C(=O)O`, the IC50 (literature IC50, protein: Carboxypeptidase B, PDB entry 3wc7) was 0.0055 µM (active).
As for `Nc1[nH]c2c(=O)n3cnc2[n+]1[C@@H]1O[C@H](CO[P+](O)(O)O[P+](O)(O)OC[C@H]2O[C@@H]3[C@H](O)[C@@H]2O)[C@@H](O)[C@H]1O`, the IC50 (literature IC50, protein: ADP-ribosyl cyclase 1, PDB entry 3u4h) is 56 µM (active).
For the molecule `Nc1c2ncn3c2nc[n+]1[C@@H]1C[C@H](CO[P+](O)(O)O[P+](O)(O)OC[C@H]2O[C@@H]3[C@H](O)[C@@H]2O)[C@@H](O)[C@H]1O`, the IC50 (literature IC50, protein: ADP-ribosyl cyclase 1, PDB entry 3u4i) is 129 µM (active).
`C/C(=C\CO[P+](O)(O)O[P+](O)(O)O)CN`: the IC50 (literature IC50, protein: 4-hydroxy-3-methylbut-2-enyl diphosphate reductase, PDB entry 4h4d) is 0.15 µM (active).
As for `C/C(=C\CO[P+](O)(O)O[P+](O)(O)O)CS`, the IC50 (literature IC50, protein: 4-hydroxy-3-methylbut-2-enyl diphosphate reductase, PDB entry 4h4e) was 0.21 µM (active).
With `C[C@]1(c2cc(NC(=O)c3ccc(C#N)cn3)ccc2F)NC(N)O[C@@H](C(F)(F)F)[C@@H]1F` (stereo partly specified), the half-inhibitory concentration (IC50) (literature IC50, protein: Beta-secretase 1, PDB entry 4j1i) was 0.04 µM (active).
On to `C[C@]1(c2cc(NC(=O)c3ccc(C#N)cn3)ccc2F)NC(N)O[C@H](C(F)(F)F)[C@@H]1F` (stereo partly specified), for which the IC50 (literature IC50, protein: Beta-secretase 1, PDB entry 4j1k) is 0.013 µM (active).
As for `O=C(CCc1cc(C(=O)c2cccc(F)c2)c[nH]1)C[C@@H](O)C(=O)O`, the IC50 (literature IC50, protein: DNA nucleotidylexotransferase, Tdt core, PDB entry 4iqt) is 0.78 µM (active).
Regarding `CC(=O)O[C@]1(C(C)=O)CC[C@H]2[C@@H]3CCC4=CC(=O)CCC4=C3[C@@H](c3ccc(N(C)C)cc3)C[C@@]21C`, the IC50 (literature IC50, protein: Progesterone receptor, PDB entry 4oar) is 3.8e-05 µM (active).
Take `CC(C)C1=CC2=CC(=O)[C@H]3C(C)(C)CCC[C@]3(C)C2=C(O)C1=O`: for the setting “literature IC50, protein: Farnesyl pyrophosphate synthase HsFPPS-11, PDB entry 4p0x”, the IC50 is 1.2 µM (active).
Regarding `O=C1N=CN2NC(Sc3ccc(F)cc3F)=CC=C2C1c1c(Cl)cccc1Cl` (stereo unspecified), for the setting “literature IC50, protein: human p38 kinase, Mitogen-activated protein kinase 14, MAPK14, PDB entry 3fc1”, the IC50 was 0.01 µM (active).
For `CCCNc1nc(N)c(C(O)c2cccc([N+](=O)[O-])c2)s1` (stereo unspecified), under “literature IC50, protein: Cyclin-dependent kinase 2, PDB entry 3r8v”, the IC50 was 2.9 µM (active).
For the molecule `CC(C)Nc1nc(N)c(C(O)c2cccnc2)s1` (stereo unspecified), where the note is “literature IC50, protein: Cyclin-dependent kinase 2, PDB entry 3rk9”, the IC50 is 0.52 µM (active).
For `CCCNc1nc(N)c(C(O)c2cccnc2)s1` (stereo unspecified), the IC50 (literature IC50, protein: Cyclin-dependent kinase 2, PDB entry 3qtq) was 3.1 µM (active).
`CCCNc1nc(N)c(C(O)c2ccccn2)s1` (stereo unspecified): the IC50 (literature IC50, protein: Cyclin-dependent kinase 2, PDB entry 3s0o) was 33 µM (active).
With `CCCNc1nc(N)c(C(O)c2ccc3ccccc3c2)s1` (stereo unspecified), the IC50 (literature IC50, protein: Cyclin-dependent kinase 2, PDB entry 3r8u) is 5 µM (active).
Regarding `CCCNc1nc(N)c(C(O)c2ccncc2)s1` (stereo unspecified), the half-inhibitory concentration (IC50) (literature IC50, protein: Cyclin-dependent kinase 2, PDB entry 3r8z) is 49 µM (active).
Regarding `COc1cc2nccc(Oc3ccc4oc(Nc5ccc(Cl)cc5)nc4c3)c2cc1OC`, the IC50 (literature IC50, protein: ALK tyrosine kinase receptor (C1097S, R1275Q mutation), PDB entry 4fny) is 0.016 µM (active).
For the molecule `CC(=O)Nc1cccc(-c2ccn([C@@H](Cc3cc[n+]([O-])cc3)c3ccc(OC(F)F)c(OCC4CC4)c3)n2)c1`, the IC50 (literature IC50, protein: cAMP-specific 3',5'-cyclic phosphodiesterase 4D, PDB entry 3v9b) was 0.0005 µM (active).
Consider `CN1C2=C(NC[C@@H]1CNc1ccc(C(=O)N[C@@H](CCC(=O)N[C@@H](CCC(=O)O)C(=O)O)C(=O)O)cc1)NC(N)=NC2O` (stereo partly specified), for which the IC50 (literature IC50, protein: Cyclic AMP-GMP synthase DncV (deletion mutant D-loop), PDB entry 4u0n) was 1.69 µM (active).
For `CN1C2C(=NC[C@@H]1CNc1ccc(C(=O)N[C@@H](CCC(=O)N[C@@H](CCC(=O)O)C(=O)O)C(=O)O)cc1)NC(N)=NC2O` (stereo partly specified), the IC50 reads like this: (literature IC50, protein: Cyclic AMP-GMP synthase DncV (D193N mutant), PDB entry 4u0m) 1.69 µM (active); (literature IC50, protein: Cyclic AMP-GMP synthase DncV, PDB entry 4u03) 1.69 µM (active).
Regarding `O=C(Nc1nc2ccccc2s1)c1cccc2c1CN(c1nc(C(=O)O)c(CCCOc3ccc(-n4ncc5cncnc54)cc3)s1)CC2`, the IC50 (literature IC50, protein: Bcl-2-like protein 1 Bcl-xL, PDB entry 4tuh) is 100 µM (active).
Turning to `Cc1c(-c2c([C@H](OC(C)(C)C)C(=O)O)n(C)c(=O)c3ccccc23)cc(F)c2c1CCCO2`, the IC50 (literature IC50, protein: HIV-1 Integrase HIV-1 IN, PDB entry 4ojr) was 0.038 µM (active).
Take `CCc1sc(-c2ccc(OC)c(OCCF)c2)nc1CSc1nc(N)cc(N)n1`: the half-inhibitory concentration (IC50) (literature IC50, protein: Deoxycytidine kinase, Human dCK C4S-S74E mutant, PDB entry 4jlm) was 0.0227 µM (active).
With `Cc1ccc(CN(C)c2cc(C)nc3ncnn23)cc1`, the half-inhibitory concentration (IC50) (literature IC50, protein: Bromodomain-containing protein 4, PDB entry 4men) is 125 µM (active).
On to `C[N+](C)(C)CCCC(=O)O`, for which the IC50 (literature IC50, protein: human gamma-butyrobetaine hydroxylase, PDB entry 4c5w) is 3.3 µM (active).
As to `COc1cc(Nc2nccc(Nc3ccc4c(C)[nH]nc4c3)n2)cc(OC)c1OC`, the IC50 (literature IC50, protein: Bromodomain-containing protein 4 BRD4-1, PDB entry 4o78) was 4.6 µM (active).
Regarding `COc1cc(NC(=O)c2cccc3cccnc23)c(OC)cc1Cl`, for the setting “literature IC50, protein: 3-OXOACYL-[ACYL-CARRIER-PROTEIN] REDUCTASE FABG, PDB entry 4bo1”, the IC50 was 0.05 µM (active).
`CC(C)(C)OC(=O)NCc1cn([C@H]2C[C@@H](C(=O)N3CCC[C@H]3C=N)N(C(=O)CCCc3ccccc3)C2)nn1`: the IC50 (literature IC50, protein: PROLYL ENDOPEPTIDASE, PDB entry 4bcc) was 0.009 µM (active).
`[N-]=[N+]=N[C@H]1C[C@@H](C(=O)N2CCC[C@H]2C=N)N(C(=O)CCCc2ccccc2)C1`: for the setting “literature IC50, protein: PROLYL ENDOPEPTIDASE, PDB entry 4bcb”, the IC50 was 0.003 µM (active).
Consider `Cc1c(O)cccc1C(=O)N[C@H](C(=O)N[C@@H](CO)C(=O)N[C@H](CCS(C)(=O)=O)Cc1ccc(CN)cc1)C(C)C`, for which the IC50 (literature IC50, protein: yeast 20S proteasomes, PDB entry 4int) is 1.6 µM (active).
For `CC(C)C[C@H](NC(=O)[C@@H](Cc1ccc(CN)cc1)NC(=O)[C@H](Cc1ccccc1)N=[N+]=[N-])C(=O)N[C@H](CCS(C)(=O)=O)Cc1ccc(CN)cc1`, for the setting “literature IC50, protein: yeast 20S proteasomes, PDB entry 4inu”, the concentration for half-maximal inhibition (IC50) was 0.00055 µM (active).
